Inconclusive results are not listed. Unmarked numbers belong to inactive results. Activity calls are given as the source filed them. The call rests on the fitted dose curve; in most records, active means well fitted curve in the direction sought with a large enough effect; inconclusive means small, poorly fitted or top-dose-only effect, or another doubt; inactive means no such curve, though single readings can be large; an effect the other way counts as inactive or inconclusive. Peptide text beside a SMILES is read from it. * marks the point of attachment. Cbz = O=C(OCc1ccccc1)*

By viability is commonly meant a read-out of living cells in per cent, often relative to untreated cells.
Further: nearly all actives have a fitted effect of over 35% in size.
Potency means the concentration at half of the fitted maximal effect.

The first test can be described thus: Quantitative highthroughput screen to assess conditional lethalithy of P12 Ichikawa cells grown in RPMI1640 with untreated serum (RPMI+s) (AID 1963881).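 On viability: 100% = DMSO wells and 0% = empty wells without cells.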 As to conditions: ATP luminescence, 48 h; Potency: viability; series mostly up to 45.8 µM; viability: at the top concentration. A digest of the protocol: (§1)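 Each medium arm—HPLM with 10% dialyzed FBS, or RPMI1640 with 5 mM glucose and 10% untreated or dialyzed FBS—was screened against an 11-point, 3-fold compound titration for 48 h at 37 °C, with CellTiter-Glo luminescence as endpoint.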
Take `Cc1cnc(C(=O)O)c[n+]1[O-]`: the “viability” value is 88.6%.

`N=c1ccn2c(n1)O[C@H]1[C@@H](O)[C@@H](CO)O[C@H]12`: the Potency is 0.118 µM (active). Regarding `C#Cc1cccc(Nc2ncnc3cc(OC)c(OCCCCCCC(=O)NO)cc23)c1`, the Potency was 0.235 µM (active). With `Cc1cc(CN2CCN(c3c(Br)cnc4nc(-c5ccc(N6CCN(C)CC6)cc5)[nH]c34)CC2)no1`, the Potency was 0.935 µM (active). Take `Cc1noc(NS(=O)(=O)c2ccc(N)cc2)c1C`: the “viability” value was 103%. In the case of `CCOC(=O)c1ccc(C#Cc2ccc3c(c2)C(C)(C)CCS3)nc1`, the “viability” value is 90.8%.

Another test can be described thus: Quantitative highthroughput screen to assess conditional lethalithy of SEM cells grown in Human Plasma-Like Medium with dialyzed fetal bovine serum (HPLM+ds) (AID 1963882). As to conditions: SEM B-ALL cells in HPLM+ds, CellTiter-Glo viability, 48 h; series mostly up to 45.8 µM; viability: at the top concentration. The method, boiled down: as §1
In general terms: In ATP-based viability assays light output follows the ATP content of the culture.
As to `N#Cc1c(N(CC(=O)O)CC(=O)O)sc(C(=O)O)c1CC(=O)O`, the Potency was 13.2 µM (active). For the compound `CNC1CCC(N(Cc2cccc(-c3ccncc3)c2)C(=O)c2sc3ccccc3c2Cl)CC1` (stereo not given), the Potency was 1.32 µM (active).

As to `CN(C)S(=O)(=O)c1ccc2c(c1)C(=Cc1cc3c([nH]1)CCCC3)C(=O)N2`, the “viability” value was 97.1%. Turning to `O=C1N(c2ccccc2)c2ccccc2C1(Cc1ccncc1)Cc1ccncc1`, the “viability” value is 112%. For `OC(Cn1cncn1)(Cn1cncn1)c1ccc(F)cc1F`, the “viability” value was 101%. Turning to `Cc1nc(N)ncc1-c1nc(N2CCOCC2)c2sc(C(C)(C)O)cc2n1`, the Potency is 0.148 µM (active). Take `CCCCCCCCCCCCCC(=O)N[C@H](CO)[C@H](O)c1ccc([N+](=O)[O-])cc1`: the Potency was 1.32 µM (active). Consider `O=C(O)Cc1cccc(OCCCN(Cc2cccc(C(F)(F)F)c2Cl)CC(c2ccccc2)c2ccccc2)c1`, for which the “viability” value was 90.3%. `COc1ccc(C2CNC(=O)C2)cc1OC1CCCC1` (stereo not given): the “viability” value was 95.7%. `CC(C)C[C@@H](C=O)NC(=O)[C@H](CC(C)C)NC(=O)[C@H](CC(C)C)NC(=O)OCc1ccccc1` (Cbz-Leu-Leu-Leu-aldehyde): the Potency was 0.662 µM (active).

On to `CCS(=O)(=O)c1cccc(-c2cc(C(=O)NC3CCN(C)CC3)c(C)c3[nH]c4ncc(C)cc4c23)c1`, for which the Potency was 0.469 µM (active). Turning to `CN1CCN(Cc2ccc(NC(=O)Nc3ccc(Oc4cc(NC(=O)C5CC5)ncn4)cc3)cc2C(F)(F)F)CC1`, the Potency was 0.0209 µM (active). Take `Cc1cc(Nc2ncc(Cl)c(Nc3ccccc3S(=O)(=O)C(C)C)n2)c(OC(C)C)cc1C1CCNCC1`: the Potency is 14.8 µM (active).

In the case of `N[C@@H](Cc1cc(I)c(Oc2cc(I)c(O)c(I)c2)c(I)c1)C(=O)O`, the “viability” value is 90.2%. Same read-out and setting: with `Cc1ccccc1-n1c(Cn2nc(-c3cccc(O)c3)c3c(N)ncnc32)nc2cccc(C)c2c1=O` the figure was 78.6%; with `Cc1nc(-c2ccc(OCC(C)C)c(C#N)c2)sc1C(=O)O`, 105%. `C=CC(=O)N1CCc2ccc(-n3c(=O)ccc4cnc5ccc(-c6cnn(C)c6)cc5c43)cc21`: the Potency is 3.32 µM (active). As for `Cc1onc(-c2ccccc2Cl)c1C(=O)N[C@@H]1C(=O)N2[C@@H]1SC(C)(C)[C@@H]2C(=O)O`, the “viability” value was 108%. The same measure, in the same setting: with `CCC(=O)N[C@H]1CC[C@H](C(=O)N(C)c2ccc(-c3nc4ccccc4o3)cc2)C1` the figure was 95.2%. Consider `Cc1cnc(Nc2ccc(OCCN3CCCC3)cc2)nc1Nc1cccc(S(=O)(=O)NC(C)(C)C)c1`, for which the Potency was 10.5 µM (active). As to `O=C(O)c1cc(=O)c2c(OCC(O)COc3cccc4oc(C(=O)O)cc(=O)c34)cccc2o1`, the “viability” value is 104%. Regarding `Nc1ccccc1NC(=O)c1ccc(CNC(=O)OCc2cccnc2)cc1`, the Potency was 0.833 µM (active). Take `Cc1cnc(Nc2ccc(CN3CCOCC3)cc2)nc1Nc1cccc(S(=O)(=O)NC(C)(C)C)c1`: the Potency was 0.743 µM (active). As for `Cc1cnc(C(=O)O)c[n+]1[O-]`, the “viability” value is 96.3%. Consider `N=c1ccn2c(n1)O[C@H]1[C@@H](O)[C@@H](CO)O[C@H]12`, for which the Potency was 0.132 µM (active).

Take `C#Cc1cccc(Nc2ncnc3cc(OC)c(OCCCCCCC(=O)NO)cc23)c1`: the Potency is 0.296 µM (active).

On to `Cc1noc(NS(=O)(=O)c2ccc(N)cc2)c1C`, for which the “viability” value was 107%. For the compound `CCOC(=O)c1ccc(C#Cc2ccc3c(c2)C(C)(C)CCS3)nc1`, the “viability” value was 91.2%. For `NNC(=O)c1ccncc1`, the “viability” value is 86.3%.

A further test can be described thus: Quantitative highthroughput screen to assess conditional lethalithy of SEM cells grown in RPMI1640 with unreated serum (RPMI+s) (AID 1963883).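 On viability: 100% = DMSO wells and 0% = empty wells without cells.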 As to conditions: SEM B-ALL cells, CellTiter-Glo viability, 48 h; series mostly up to 45.8 µM; viability: at the top concentration. The method, boiled down:
as §1
Consider `CN(C)S(=O)(=O)c1ccc2c(c1)C(=Cc1cc3c([nH]1)CCCC3)C(=O)N2`, for which the “viability” value was 95.6%. As for `OC(Cn1cncn1)(Cn1cncn1)c1ccc(F)cc1F`, the “viability” value was 105%.

On to `Cc1nc(N)ncc1-c1nc(N2CCOCC2)c2sc(C(C)(C)O)cc2n1`, for which the Potency was 0.0332 µM (active).

In the case of `CCCCCCCCCCCCCC(=O)N[C@H](CO)[C@H](O)c1ccc([N+](=O)[O-])cc1`, the Potency was 0.743 µM (active). In the case of `CN1CCN(CCCN2c3ccccc3Sc3ccc(C(F)(F)F)cc32)CC1`, the “viability” value was 99.4%. Consider `O=C(Nc1cccc(Cl)c1)Nc1ncc(CCNc2ncnc3ccsc23)s1`, for which the Potency is 0.209 µM (active). For `O=C(O)Cc1cccc(OCCCN(Cc2cccc(C(F)(F)F)c2Cl)CC(c2ccccc2)c2ccccc2)c1`, the “viability” value is 104%. Turning to `COc1ccc(C2CNC(=O)C2)cc1OC1CCCC1` (stereo not given), the “viability” value is 98.5%.

Regarding `CC(C)c1cnn2c(NCc3ccccc3)cc(N[C@@H](CO)[C@H](O)CO)nc12`, the Potency was 0.59 µM (active). Take `CC(C)C[C@@H](C=O)NC(=O)[C@H](CC(C)C)NC(=O)[C@H](CC(C)C)NC(=O)OCc1ccccc1` (Cbz-Leu-Leu-Leu-aldehyde): the Potency was 0.332 µM (active). With `CCS(=O)(=O)c1cccc(-c2cc(C(=O)NC3CCN(C)CC3)c(C)c3[nH]c4ncc(C)cc4c23)c1`, the Potency was 0.296 µM (active). Turning to `COc1ccc2c(Oc3ccc(NC(=O)c4c(C)n(CC(C)(C)O)n(-c5ccccc5)c4=O)cc3F)ccnc2c1`, the Potency was 3.32 µM (active). As to `CN1CCN(Cc2ccc(NC(=O)Nc3ccc(Oc4cc(NC(=O)C5CC5)ncn4)cc3)cc2C(F)(F)F)CC1`, the Potency is 0.0118 µM (active). Still for that read-out and setting: with `CC(C)Oc1cc(Nc2nc(N[C@@H](C)c3ccc(F)cn3)ncc2Cl)[nH]n1` the figure was 0.526 µM (active). In the case of `N[C@@H](Cc1cc(I)c(Oc2cc(I)c(O)c(I)c2)c(I)c1)C(=O)O`, the “viability” value is 92.8%. On the same count and under the same terms, with `Cc1ccccc1-n1c(Cn2nc(-c3cccc(O)c3)c3c(N)ncnc32)nc2cccc(C)c2c1=O` the figure was 79.8%; with `Cc1nc(-c2ccc(OCC(C)C)c(C#N)c2)sc1C(=O)O`, 115%. Regarding `C=CC(=O)N1CCc2ccc(-n3c(=O)ccc4cnc5ccc(-c6cnn(C)c6)cc5c43)cc21`, the Potency is 3.32 µM (active).

Regarding `Cc1onc(-c2ccccc2Cl)c1C(=O)N[C@@H]1C(=O)N2[C@@H]1SC(C)(C)[C@@H]2C(=O)O`, the “viability” value was 90.2%. Same read-out and setting: with `Cc1cnc(Nc2ccc(OCCN3CCCC3)cc2)nc1Nc1cccc(S(=O)(=O)NC(C)(C)C)c1` the figure was 77.7%; with `O=C(O)c1cc(=O)c2c(OCC(O)COc3cccc4oc(C(=O)O)cc(=O)c34)cccc2o1`, 104%. Consider `Nc1ccccc1NC(=O)c1ccc(CNC(=O)OCc2cccnc2)cc1`, for which the Potency was 0.743 µM (active). `Cc1cnc(Nc2ccc(CN3CCOCC3)cc2)nc1Nc1cccc(S(=O)(=O)NC(C)(C)C)c1`: the Potency is 0.469 µM (active). As for `Cc1cnc(C(=O)O)c[n+]1[O-]`, the “viability” value is 86%. With `N=c1ccn2c(n1)O[C@H]1[C@@H](O)[C@@H](CO)O[C@H]12`, the Potency was 0.132 µM (active). Turning to `C#Cc1cccc(Nc2ncnc3cc(OC)c(OCCCCCCC(=O)NO)cc23)c1`, the Potency is 0.209 µM (active). As to `Cc1cc(CN2CCN(c3c(Br)cnc4nc(-c5ccc(N6CCN(C)CC6)cc5)[nH]c34)CC2)no1`, the Potency is 0.743 µM (active).

Take `Cc1noc(NS(=O)(=O)c2ccc(N)cc2)c1C`: the “viability” value is 95.2%. Still for that read-out and setting: with `CCOC(=O)c1ccc(C#Cc2ccc3c(c2)C(C)(C)CCS3)nc1` the figure was 96.6%; with `NNC(=O)c1ccncc1`, 80.1%.
